# Source: PubChem BioAssay
# Algae TAG accum: inducers of triacylglycerol accumulation in Chlamydomonas reinhardtii algae; Chlamydomonas reinhardtii TAG, Nile Red fluorescence, 72 h; calls only at 10 µM (by protocol); 0.84% of 44,000 active; AID 1159537; call rule not given here;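 further: hits raise Nile Red signal meaning more stored TAG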
# Starred values were filed as active, the others as inactive; i = inactive; + = active, no number. This is one part of a sample in which hits are shown more often than they occur.
SMILES,Algae TAG accum
CCOc1ccc(N2C(=O)CC(NCCc3ccccc3)C2=O)cc1 (configuration not stated),i
CCOc1cc(CN2CCCN(C)CC2)ccc1OC,i
O=[N+]([O-])c1ccc(CN2CCN(c3ccccc3)CC2)o1,i
O=[N+]([O-])c1ccc(CN2CCN(C3CCCC3)CC2)cc1,+
O=C(COc1ccc(Br)cc1)NC1CCCC1,i
Cc1c(C(=O)Nc2cccc(O)c2)cccc1[N+](=O)[O-],i
O=[N+]([O-])c1ccc(N2CCOCC2)cc1NCc1ccc(Cl)cc1,i
CCC(C)c1ccccc1OCCOCCN1CCOCC1 (configuration not stated),+
Cc1ccc(C)n1-c1ccc(Cl)c(C(=O)NN)c1,i
Cc1ccc(S(=O)(=O)N(CC(=O)NC2CC2)c2cc(C)cc(C)c2)cc1,i
Cc1cc(Oc2ccc([N+](=O)[O-])cc2)nc(NCc2ccccc2)n1,i
CCc1ccc(CN2CCCC(CO)C2)cc1 (configuration not stated),i
O=C(O)c1ccc(NC(=O)c2ccc([N+](=O)[O-])cc2)cc1,i
COc1cc(C=O)ccc1OCc1ccccc1COc1ccc(C=O)cc1OC,i
C/C(=C1/C(=O)N(c2ccc([N+](=O)[O-])cc2)N=C1c1ccccc1)N(C)C,i
COc1ccc(C(=O)c2ccc(N3CCN(C)CC3)c([N+](=O)[O-])c2)cc1,+
COc1cc(C(O)C[N+](=O)[O-])ccc1OCc1ccccc1 (configuration not stated),i
CC1(C)CC(NC(=O)c2ccccc2Cl)CC(C)(C)N1O,i
COc1ccc(C(=O)Nc2ccc(C)c(C)c2)cc1OC,i
c1ccc(COc2ccc(OCCCCN3CCOCC3)cc2)cc1,i
OCCN1CCN(C/C=C/c2ccccc2)CC1,i
Cc1ccc(C(=O)Nc2ccc(Cl)cc2C)cc1C,+
Cc1cccc(-c2cc(NC(=O)c3ccccc3[N+](=O)[O-])n[nH]2)c1,i
COc1cccc(N(CC(=O)Nc2cccc(F)c2)S(=O)(=O)c2ccc(C)cc2)c1,i
Cc1ccc(CN2CCC(C(=O)NCc3ccccc3Cl)CC2)cc1,+
SMILES,Algae TAG accum
Oc1ccc(Br)cc1CN1CCN(CC2CC3C=CC2C3)CC1 (configuration not stated),+
Cc1ccc(-c2nnc(-c3ccccc3Cl)o2)cc1,i
Brc1ccc2ncnc(N3CCN(Cc4ccccc4)CC3)c2c1,+
CN(C)c1ccc(NC(=O)Nc2ccc3nc(-c4ccccn4)c(-c4ccccn4)nc3c2)cc1,+
COc1ccc(C(=O)CCCSc2nnnn2-c2ccccc2)c(OC)c1,i
CN1CCN(CCCc2ccccc2)CC1,i
NS(=O)(=O)c1ccc(NC(=O)c2ccc(Br)o2)cc1,i
COc1ccc(Cl)cc1NC(=O)C(C)(C)Oc1ccc(Cl)cc1,i
O=[N+]([O-])c1ccccc1-c1ccc(CN2CCCCCC2)o1,i
Cc1nnc(SCc2c(C)cc(C)c(CSc3nnc(C)s3)c2C)s1,i
COc1cc2c(cc1OC)C(c1ccc(OC)c(OC)c1OC)N(C)CC2 (configuration not stated),i
COc1cccc(CN2CCN(Cc3cc(OC)c(OC)c(OC)c3)CC2)c1OC,i
CC1CCC(N2CCN(C)CC2)C1 (configuration not stated),i
CCc1ccc(NC(=O)C(=O)NCCc2ccc(OC)cc2)cc1,i
O=C(Nc1ccccc1Cl)c1cccc(Cl)c1Cl,i
CC(C)NC(=O)c1ccccc1NC(=O)c1ccc(Br)cc1,+
COc1ccc(C)cc1NC(=O)c1cc(OC)c(OC)c(OC)c1Br,i
O=[N+]([O-])c1ccc(OCCCCN2CCOCC2)cc1,+
Cc1cccc(C(=O)Nc2ccc(S(=O)(=O)Nc3cc(C)on3)cc2)c1,i
Cc1ccccc1N(CC(=O)N1CCN(C(c2ccccc2)c2ccccc2)CC1)S(C)(=O)=O,i
CCCOc1ccccc1NC(=O)Nc1ccc(OC)cc1,i
Cc1ccc(S(=O)(=O)N2CCC(N3CCCCC3)CC2)cc1,i
Cc1ccc(CN(C)C2CCN(C)CC2)s1,+
CCCCOc1ccc(C(=O)Nc2ccc(S(=O)(=O)Nc3nccs3)cc2)cc1,i
Cc1ccc(C)c(NC(=O)c2ccc(Cl)cc2Cl)c1,i
SMILES,Algae TAG accum
CCC(=O)c1ccc(N2CCN(C(C)=O)CC2)c(F)c1,i
NC(=O)c1sc2nccc(Nc3ccccc3)c2c1N,i
O=C(Nc1ccccc1F)c1ccc(Br)cc1,i
O=Cc1c(N2CCN(CCO)CC2)nc2ccccn2c1=O,i
Cc1cc(Br)ccc1OCCOCCN1CCOCC1,+
CCOc1ccc(C2=CSC3=NCCN23)cc1,+
O=[N+]([O-])c1ccc(CN2CCC(N3CCCCC3)CC2)cc1,i
O=C1C2C3C=CC(C2C(=O)N1Cc1ccccc1)C1C(=O)N(Cc2ccccc2)C(=O)C31 (configuration not stated),i
O=C1c2ccc(Oc3ccc4c(c3)C(=O)N(c3nccs3)C4=O)cc2C(=O)N1c1nccs1,i
C=CCSc1nc(C)c2cc(OCC)ccc2n1,i
CCOc1ccccc1N1CCN(S(=O)(=O)c2ccccc2[N+](=O)[O-])CC1,i
COc1ccccc1NC(=O)N1CCN(c2ccccn2)CC1,+
COc1ccc(CN2CCN(Cc3ccc4c(c3)OCO4)CC2)c(OC)c1,i
C/C=C(\C)CN1CCN(Cc2ccccc2)CC1,i
CC(Oc1ccccc1)C(=O)NCc1ccncc1 (configuration not stated),i
O=C(CCc1ccccc1)Nc1ncc(S(=O)(=O)c2ccc([N+](=O)[O-])cc2)s1,i
COc1ccc(CN2CCN(C/C=C/c3ccccc3)CC2)c(O)c1,i
CC(C)(Oc1ccc(Cl)cc1)C(=O)Nc1ccccc1Br,i
Cc1ccc(CNC(=O)c2ccccc2Cl)cc1,i
O=C(Nc1ccc(S(=O)(=O)N2CCCC2)cc1)c1ccccc1I,i
O=[N+]([O-])c1ccc(C(O)CN2CCN(Cc3ccccc3)CC2)cc1 (configuration not stated),+
CCN1CCN(CC2CC3C=CC2C3)CC1 (configuration not stated),i
CN1CCN(CCCOc2ccc(OCc3ccccc3)cc2)CC1,i
C=CCCC(C)(O)C#CCN1CCOCC1 (configuration not stated),i
COc1cc([N+](=O)[O-])ccc1NC(=O)COc1ccc(Cl)cc1Cl,i
SMILES,Algae TAG accum
O=C(O)CCCN1C(=O)C(=O)C(=C(O)c2ccc([N+](=O)[O-])cc2)C1c1ccc(Cl)cc1 (configuration not stated),i
CC(C)C(=O)Nc1ccc(C(=O)O)cc1,i
O=[N+]([O-])c1ccc(CN2CCN(C3CCCCC3)CC2)cc1,i
CCN1CCN(C(=O)c2ccc(C(C)(C)C)cc2)CC1,+
CN1CCC(N(C)Cc2cccc([N+](=O)[O-])c2)CC1,i
Cc1cc(Cl)cc(C)c1OCCn1ccnc1,+
COc1ccc(CN2CCN(Cc3ccc(SC)cc3)CC2)c(OC)c1OC,i
CN1CCN(CCOc2ccc(C(C)(C)c3ccccc3)cc2)CC1,+
O=C(Nc1ccccc1[N+](=O)[O-])c1ccc(Br)c(S(=O)(=O)Nc2ccccc2)c1,i
O=c1c2cc(Br)ccc2oc2ccc([N+](=O)[O-])cc12,i
Cc1cc(C)c(S(=O)(=O)N2CCN(c3ccccc3)CC2)cc1Br,i
